Assay [1] addresses Progesterone receptor (Homo sapiens) (UniProt P06401). Nature of the assay: qHTS assay to identify small molecule agonists of the progesterone receptor (PR) signaling pathway (AID 1346784; calls by dose curve; note: nearly all actives have a fitted effect of over 30% in size). A digest of the protocol:
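Cells (PR-UAS-bla HEK 293T, GripTite) were plated in assay medium containing 2% charcoal-stripped FBS and incubated 6 hr. Test compounds in DMSO were added for 16 hr at 37C. FRET substrate was then loaded for 2 hr at room temperature before fluorescence reading.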
(In general: In qHTS, concentration-response curves come from the screen itself.)

A short description of assay [2]: qHTS assay to identify small molecule antagonists of the progesterone receptor (PR) signaling pathway - cell viability counter screen (AID 1346798). Note: series mostly up to about 92 µM; nearly all actives have a fitted effect of over 50% in size. A digest of the protocol:
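Counter screen for cytotoxicity: viability of PR-UAS-bla HEK293T cells was measured with CellTiter-Glo luminescence following 16 hr compound exposure in the presence of R5020.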

The nature of assay [3]: qHTS assay to identify small molecule agonists of the progesterone receptor (PR) signaling pathway - cell viability counter screen (AID 1346799; calls by dose curve; note: nearly all actives have a fitted effect of over 45% in size). An outline of the steps: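 Cells (PR-UAS-bla HEK293T) are plated at 3,000/well in 2% charcoal-stripped FBS medium, rested 6 hr, dosed and incubated 16 hr at 37C. CellTiter-Glo is then added and luminescence measured after 30 min at room temperature.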

Assay [4] in a line: qHTS assay to identify small molecule antagonists of the TGF-beta/Smad signaling pathway - cell viability counter screen (AID 1346824). Note: nearly all actives have a fitted effect of over 50% in size. An outline of the steps:
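Cytotoxicity counter-screen run in the same wells as the beta-lactamase Smad reporter read: CellTiter-Glo luminescence after 30 min at room temperature. HEK 293T SBE-bla cells had 5 hr compound exposure at 37 C with TGF-beta1 (0.25 ng/mL stock).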

Assay [5] can be described thus: qHTS assay to identify small molecule agonists of the TGF-beta/Smad signaling pathway - cell viability counter screen (AID 1346829). Note: top concentration of the series differs between compounds; nearly all actives have a fitted effect of over 45% in size. A digest of the protocol: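 Tox21 qHTS format: SBE-bla HEK 293T cells treated with DMSO-dissolved compounds for 5 hr; CellTiter-Glo luminescence after 30 min at room temperature.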
Assay [6] in a line: Human pregnane X receptor (PXR) small molecule agonists, qHTS cell viability counter screen (AID 1346977). Note: nearly all actives have a fitted effect of over 50% in size. A digest of the protocol: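 Cytotoxicity counter screen run in the same wells as the PXR luciferase assay, using PXR-Luc HepG2 cells in charcoal-stripped serum medium. Viability: CellTiter-Fluor fluorescence after 24hr compound treatment.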
Assay [7] can be described thus: Caspase-3/7 induction in HepG2 cells by small molecules, qHTS assay (AID 1346978). Note: nearly all actives have a fitted effect of over 15% in size. A digest of the protocol: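 Caspase-3/7 induction was measured by Caspase-Glo 3/7 luminescence (30 min, room temperature) after a 17 hr compound exposure of wild-type HepG2 cells seeded at 2,000 per well and pre-incubated 5 hr.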
Assay [8] in a line: Caspase-3/7 induction in HepG2 cells by small molecules, qHTS cell viability counter screen (AID 1346981). Note: series mostly up to about 92 µM; nearly all actives have a fitted effect of over 30% in size. A digest of the protocol:
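HepG2, WT, 2,000 cells/well; 5 hr pre-incubation 37 C/5% CO2; compound pin-transferred from DMSO; 16 hr exposure; CellTiter-Fluor, 1 hr; fluorescence read.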

Assay [9] addresses Nuclear receptor subfamily 1 group I member 2 (Homo sapiens) (UniProt O75469). As to the kind of experiment: Human pregnane X receptor (PXR) small molecule agonists, qHTS assay (AID 1346982). Note: nearly all actives have a fitted effect of over 35% in size. Note: potency is the fitted concentration of half-maximal effect. A digest of the protocol: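 Luciferase signal from ONE-Glo (30 min, room temperature) measured activation of hPXR-driven CYP3A4 reporter expression in PXR-Luc HepG2 cells treated with compounds for 24 hr at 37 C.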

Assay [10] addresses Acetylcholinesterase (Homo sapiens) (UniProt P22303). As to the kind of experiment: Acetylcholinesterase (AChE) small molecule antagonists: colormetric cell-based qHTS assay (AID 1347395; calls by dose curve; note: nearly all actives have a fitted effect of over 30% in size). An outline of the steps: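 Cells (SH-SY5Y, 2,000 per well) are seeded and left overnight at 37 C. Compound is added for 30 min, then DTNB and acetylthiocholine for a further 90 min at 37 C before absorbance-based thiocholine detection.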

Assay [11] is described as follows: qHTS assay to identify small molecule agonists of the TGF-beta/Smad signaling pathway (AID 1346859; active = well fitted activation curve with a large enough effect in the signal ratio in the repeat runs, not every such curve was filed as active; the % refers to the signal ratio; note: series mostly up to about 77 µM). A digest of the protocol: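 Reporter line: HEK 293T with stably integrated SBE-controlled beta-lactamase. Compound exposure lasts 5 hr at 37 C and 5% CO2; substrate loading follows for 2 hr at room temperature, with emission read at 460 and 530 nm.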
Assay [12] addresses Thyrotropin-releasing hormone receptor (Homo sapiens) (UniProt P34981). Nature of the assay: qHTS assay to identify small molecule antagonists of the thyrotropin-releasing hormone receptor (TRHR) signaling pathway (AID 1346877; active = well fitted inhibition curve with a large enough effect in the repeat runs, not every such curve was filed as active; note: series mostly up to about 51 µM). An outline of the steps: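 Intracellular calcium fluorescence, read kinetically every second over 3 min, reports TRH-evoked signalling in HEK293 cells carrying TRHR. Test compounds were added 5 min ahead of a 1 nM TRH challenge.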

The target is the same in assay [13]. Nature of the assay: qHTS assay to identify small molecule agonists of the thyrotropin-releasing hormone receptor (TRHR) signaling pathway (AID 1346891; calls by dose curve;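 note: HEK293 cells expressing TRHR with calcium dye readout; series mostly up to about 58 µM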). A digest of the protocol:
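Cells: TRHR-Hek293, seeded and incubated 18 h. Dye loading: 2 h at 37 °C. Compound added from DMSO stock by pin tool. Read-out: kinetic calcium fluorescence over 3 min.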

Assay [14] is described as follows: Caspase-3/7 induction in CHO-K1 cells by small molecules, qHTS cell viability counter screen (AID 1346979). Note: nearly all actives have a fitted effect of over 35% in size. An outline of the steps: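 Cytotoxicity counter screen run in parallel with the caspase-3/7 assay: CHO-K1 cells, 16hr compound treatment at 37C, then CellTiter-Fluor for 1hr before fluorescence reading.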
Assay [15] in a line: Caspase-3/7 induction in CHO-K1 cells by small molecules, qHTS assay (AID 1346980). Note: nearly all actives have a fitted effect of over 15% in size. An outline of the steps: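 Luminescent Caspase-Glo 3/7 read (30min, room temperature) quantified apoptosis induction. Cells were wild-type CHO-K1, treated with compound for 17hr at 37 C and 5% CO2.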
Assay [16] addresses Progesterone receptor (Homo sapiens) (UniProt P06401). Nature of the assay: qHTS assay to identify small molecule antagonists of the progesterone receptor (PR) signaling pathway (AID 1346795; active = well fitted inhibition curve with a large enough effect in the signal ratio in the repeat runs, not every such curve was filed as active; the % refers to the signal ratio). A digest of the protocol: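 Antagonist mode: compounds tested against 1 nM (final) promegestone stimulation in HEK293T cells expressing PR-UAS-bla reporter, 16 hr at 37C, 5% CO2; beta-lactamase activity detected via B/G FRET substrate after 2 hr at room temperature.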

For assay [17], the target named is Nuclear receptor subfamily 1 group I member 2 (Rattus norvegicus) (UniProt Q9R1A7). Nature of the assay: Rat pregnane X receptor (rPXR) activation by small molecules, qHTS assay (AID 1346983). Note: nearly all actives have a fitted effect of over 20% in size. The following applies: rPXR luciferase reporter cells, One-Glo luminescence, 24 h; active compounds read high. An outline of the steps: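 Luminescent readout (One-Glo luciferase, 30 min room temperature) followed 24 hr compound treatment at 37 C of rPXR cells plated 2,000 per well and preincubated 5hr; qHTS format with compounds delivered in DMSO.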

Assay [18] concerns the target Nuclear receptor subfamily 1 group I member 2 (Homo sapiens) (UniProt O75469). Nature of the assay: CYP3A4 induction through human pregnane X receptor (PXR) by small molecules, qHTS assay (AID 1346984). Note: nearly all actives have a fitted effect of over 40% in size. A digest of the protocol: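 Luminescence readout: luciferase signal after One-Glo (30 min, room temperature), following 3 h at 37C with 3uM final Luciferin-IPA P450 substrate. Cells were DPX-2 (HepG2, PXR/CYP3A4-luc co-transfected) dosed for 24 h.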

The target is the same in assay [19]. Nature of the assay: Human pregnane X receptor (PXR) activation by small molecules, qHTS assay (AID 1346985). Note: nearly all actives have a fitted effect of over 40% in size. An outline of the steps:
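DPX-2 cells (HepG2 co-transfected with a PXR response element and a CYP3A4-promoter luciferase construct) were seeded at 2,000 per well, rested 5 hr at 37C, then exposed to DMSO-dissolved compounds for 24 hr. Activation was read as luciferase luminescence.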

A number with no mark means an inactive call. Results filed as inconclusive are left out. Active and inactive are the calls of the source. Unless noted, calls come from the whole dose curve; as a rule, active = well fitted curve in the direction sought with a large enough effect in the repeat runs; inconclusive = weak or mixed curves; inactive = no such curve, though single readings can be large; an effect the other way counts as inactive or inconclusive.
% is set by controls: 0 for no effect and ±100 for the full control effect.

Sequence of Progesterone receptor (Homo sapiens) (P06401 whole entry, looked up): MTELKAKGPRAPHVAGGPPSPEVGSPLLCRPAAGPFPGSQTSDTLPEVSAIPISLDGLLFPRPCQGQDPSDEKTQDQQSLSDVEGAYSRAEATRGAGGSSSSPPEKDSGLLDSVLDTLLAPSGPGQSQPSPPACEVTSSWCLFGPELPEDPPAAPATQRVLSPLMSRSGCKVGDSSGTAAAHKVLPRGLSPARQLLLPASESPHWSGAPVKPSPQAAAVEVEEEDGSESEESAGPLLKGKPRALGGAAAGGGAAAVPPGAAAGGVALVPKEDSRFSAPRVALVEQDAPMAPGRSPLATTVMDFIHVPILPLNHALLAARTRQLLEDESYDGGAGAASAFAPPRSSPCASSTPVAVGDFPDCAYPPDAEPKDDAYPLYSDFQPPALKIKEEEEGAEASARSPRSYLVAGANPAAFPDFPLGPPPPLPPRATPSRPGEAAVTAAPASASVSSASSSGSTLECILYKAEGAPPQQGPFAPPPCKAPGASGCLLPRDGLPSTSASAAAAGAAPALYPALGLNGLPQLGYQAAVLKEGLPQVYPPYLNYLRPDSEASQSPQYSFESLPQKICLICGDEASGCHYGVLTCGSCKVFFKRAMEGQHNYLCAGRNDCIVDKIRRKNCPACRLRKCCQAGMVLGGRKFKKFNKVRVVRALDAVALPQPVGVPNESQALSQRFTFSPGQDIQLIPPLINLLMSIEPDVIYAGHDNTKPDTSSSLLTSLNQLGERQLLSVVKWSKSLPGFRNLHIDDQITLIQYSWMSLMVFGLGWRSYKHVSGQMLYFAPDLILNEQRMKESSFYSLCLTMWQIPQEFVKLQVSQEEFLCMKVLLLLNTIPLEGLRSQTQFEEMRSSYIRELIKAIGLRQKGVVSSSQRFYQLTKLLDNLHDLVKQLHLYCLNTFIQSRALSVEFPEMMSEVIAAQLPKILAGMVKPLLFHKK
Sequence of Thyrotropin-releasing hormone receptor (Homo sapiens) (P34981 whole entry, looked up): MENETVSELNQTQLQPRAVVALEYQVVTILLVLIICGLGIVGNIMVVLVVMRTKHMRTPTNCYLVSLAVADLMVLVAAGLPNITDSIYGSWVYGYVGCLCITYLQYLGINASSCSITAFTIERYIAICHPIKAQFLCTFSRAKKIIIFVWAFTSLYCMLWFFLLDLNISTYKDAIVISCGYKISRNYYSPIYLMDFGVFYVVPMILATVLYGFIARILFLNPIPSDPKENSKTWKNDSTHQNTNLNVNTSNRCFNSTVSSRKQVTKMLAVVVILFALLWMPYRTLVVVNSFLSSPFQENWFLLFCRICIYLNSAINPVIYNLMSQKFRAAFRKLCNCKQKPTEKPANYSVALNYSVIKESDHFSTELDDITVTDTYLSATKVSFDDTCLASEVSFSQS
Sequence of Acetylcholinesterase (Homo sapiens) (P22303 whole entry, looked up): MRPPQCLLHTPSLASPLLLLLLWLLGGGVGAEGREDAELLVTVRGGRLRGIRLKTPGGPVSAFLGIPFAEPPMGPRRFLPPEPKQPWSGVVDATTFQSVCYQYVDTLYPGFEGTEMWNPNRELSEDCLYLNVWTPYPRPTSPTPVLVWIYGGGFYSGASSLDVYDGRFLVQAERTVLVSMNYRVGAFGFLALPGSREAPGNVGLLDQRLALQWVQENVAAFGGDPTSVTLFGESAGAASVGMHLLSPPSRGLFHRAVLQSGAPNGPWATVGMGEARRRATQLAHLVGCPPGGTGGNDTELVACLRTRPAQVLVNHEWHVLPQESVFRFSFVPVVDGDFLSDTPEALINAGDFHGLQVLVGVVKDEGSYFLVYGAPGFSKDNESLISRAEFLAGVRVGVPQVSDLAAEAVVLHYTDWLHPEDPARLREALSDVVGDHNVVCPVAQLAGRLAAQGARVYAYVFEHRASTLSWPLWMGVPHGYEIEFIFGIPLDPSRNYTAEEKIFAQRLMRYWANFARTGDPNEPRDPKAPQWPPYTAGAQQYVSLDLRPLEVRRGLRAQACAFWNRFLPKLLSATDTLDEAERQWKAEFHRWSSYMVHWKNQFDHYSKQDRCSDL
Sequence of Nuclear receptor subfamily 1 group I member 2 (Homo sapiens) (O75469 whole entry, looked up): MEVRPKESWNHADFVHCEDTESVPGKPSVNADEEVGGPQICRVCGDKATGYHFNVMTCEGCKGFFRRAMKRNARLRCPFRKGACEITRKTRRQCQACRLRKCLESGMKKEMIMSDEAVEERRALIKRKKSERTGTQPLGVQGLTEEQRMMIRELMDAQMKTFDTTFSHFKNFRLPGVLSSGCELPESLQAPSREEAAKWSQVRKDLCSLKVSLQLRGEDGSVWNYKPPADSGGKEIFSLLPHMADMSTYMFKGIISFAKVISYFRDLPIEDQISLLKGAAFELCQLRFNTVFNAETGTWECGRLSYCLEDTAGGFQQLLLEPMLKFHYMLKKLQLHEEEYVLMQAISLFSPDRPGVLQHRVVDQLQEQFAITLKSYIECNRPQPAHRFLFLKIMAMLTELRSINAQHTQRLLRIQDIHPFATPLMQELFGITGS
Sequence of Nuclear receptor subfamily 1 group I member 2 (Rattus norvegicus) (Q9R1A7 whole entry, looked up): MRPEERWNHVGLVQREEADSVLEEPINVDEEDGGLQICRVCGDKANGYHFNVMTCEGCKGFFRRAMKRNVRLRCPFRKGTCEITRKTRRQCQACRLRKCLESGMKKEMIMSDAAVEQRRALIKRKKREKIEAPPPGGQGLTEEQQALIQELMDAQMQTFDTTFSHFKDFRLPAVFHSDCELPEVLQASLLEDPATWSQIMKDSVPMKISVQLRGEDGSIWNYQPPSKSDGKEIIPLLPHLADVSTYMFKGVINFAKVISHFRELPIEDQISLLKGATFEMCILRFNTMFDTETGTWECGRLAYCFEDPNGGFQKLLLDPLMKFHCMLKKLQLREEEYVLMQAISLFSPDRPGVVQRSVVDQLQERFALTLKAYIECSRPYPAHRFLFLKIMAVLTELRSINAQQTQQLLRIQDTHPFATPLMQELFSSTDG

Take `COC1=CC(=O)O[C@@H](/C=C/c2ccccc2)C1`: the Potency result in assay [1], in [2], in [3], in assay [5], in [6] and in assay [8] was “inactive” throughout. Also, in assay [10], the Potency result is “inactive”. In addition, the compound was classed as inactive in assay [4] and in [7]. For the same compound, the Potency in assay [9] was 24.7 µM (active).
Regarding `CON(C)C(=O)Nc1ccc(Br)cc1`, the Potency result in [1], in assay [2], in assay [5], in assay [12], in [6] and in assay [14] was “inactive” each time. Further, the Potency result in assay [8] and in assay [10] was “inactive” each time. Further, the compound was called inactive in assay [4], in assay [11], in [13], in assay [7] and in assay [15]. The Potency in assay [9] was 38.6 µM (active).
As to `Cc1ccc2c(c1)C1CN(C)CCC1N2` (stereo unspecified), the activation is -0.799% [at 19 µM] in [1], 3.74% [at 15.8 µM] in [11] and -3.35% [at 19 µM] in assay [9]. The activity change, negative = inhibition in [16] was 5.78% [at 18.9 µM]. Also, the activity change, negative = cytotoxicity in [2] was -15.8% [at 18.9 µM]; in assay [5] it was -8.68% [at 15.8 µM]; in assay [6], -7.69% [at 19 µM]; in assay [14], -2.08% [at 19 µM]; in assay [8] it was -0.14% [at 19 µM]. Besides, in assay [4], the viability change, negative = cytotoxic was 0.721% [at 15.8 µM]. Also, the caspase activation in [7] was -1.19% [at 19 µM]. Besides, in assay [15], the caspase-3/7 activation is -0.28% [at 19 µM]. Further, the max activation in assay [17] is 1.15%. Also, the Potency entry in [18] and in assay [19] was “inactive” in each case. In addition, the activity, negative = inhibition in assay [10] was -0.458% [at 23.6 µM].
Consider `CCNP(=S)(OC)O/C(C)=C/C(=O)OC(C)C` (stereo unspecified), for which the Potency result in [1], in assay [2], in assay [3], in assay [5], in assay [12] and in [6] was “inactive” in each case. The call in assay [11], in [13], in assay [7] and in [15] was inactive. Also, in [9], the Potency is 9.69 µM (active).
Regarding `O=C(NC(=O)c1c(F)cccc1F)Nc1cc(Cl)c(F)c(Cl)c1F`, the Potency result in assay [1], in assay [2], in assay [3], in assay [5], in assay [12] and in assay [6] was “inactive” throughout. For the same compound, the Potency entry in assay [14], in assay [8] and in [10] was “inactive” each time. Moreover, the compound was classed as inactive in [11], in [13], in [7] and in [15].
On to `C#CCOC(=O)/C=C(C)/C=C/CC(C)CCCC(C)C` (stereo unspecified), for which the Potency entry in assay [1], in [16], in [2], in assay [3], in [12] and in assay [6] was “inactive” in each case. For the same compound, the Potency entry in assay [14], in assay [9] and in assay [10] was “inactive” each time. In addition, the compound was called inactive in [4], in [11], in assay [13], in assay [7] and in assay [15].
For `N=C(N)[Se]`, the Potency entry in [1], in assay [16], in assay [2], in assay [3], in [6] and in assay [14] was “inactive” throughout. For the same compound, the Potency entry in assay [8], in assay [9] and in assay [10] was “inactive” in each case. Besides, the result in [4], in [11], in [7] and in [15] was inactive.

The record behind these values is PubChem BioAssay (Tox21).
